Source: PubChem BioAssay (Tox21)
Inconclusive results are not listed. A call without a number means that no potency is given here. The source made the active and inactive calls. Calls follow the shape of the full dose curve.

Assay: qHTS assay for small molecules that induce genotoxicity in human embryonic kidney cells expressing luciferase-tagged ATAD5 - cell viability (AID 651634); also: nearly all actives have a fitted effect of over 25% in size
Details: HEK293T ATAD5-luc cells viability, CellTiter-Fluor, 15.5 h; series mostly up to 83.3 µM
Method in brief: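 Cells (HEK293T, luciferase-tagged ATAD5) are seeded at 2,000 per well, dosed with compound or DMSO vehicle, and incubated 15.5 hr at 37C and 5% CO2. CellTiter-Fluor is added for 30 min before fluorescence is measured.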
Potency is read from the fitted curve at half-maximal effect.

Row | SMILES | Potency
1 | CCCCCC(O)/C=C/C=O (centres undefined) | inactive
2 | O=C(Cn1c(=O)sc2ccc(Cl)cc21)N1CCN(CCO)CC1 | inactive
3 | COc1ccc2c(c1)OC(C)(C)C(c1ccccc1)C2c1ccc(OCCN2CCCC2)cc1 (centres undefined) | 26.6 µM (active)
4 | CCCCCCOc1ccc(C(=N)N(CCCC)CCCC)c2ccccc12 | 23.7 µM (active)
5 | C[C@H](N)C(=O)N[C@@H](C)P(=O)(O)O | inactive
6 | OC[C@H]1OC([S-])[C@H](O)[C@@H](O)[C@@H]1O.[Au+] (some centres undefined) | inactive
7 | CC[C@@H](C(=O)[C@@H](C)[C@@H](O)[C@H](C)[C@@H]1O[C@@H]([C@@H](CC)C(=O)O)CC[C@@H]1C)[C@H]1O[C@]2(C=C[C@@H](O)[C@]3(CC[C@@](C)([C@H]4CC[C@](O)(CC)[C@H](C)O4)O3)O2)[C@H](C)C[C@@H]1C | 8.41 µM (active)
8 | C=C1CC[C@H](O)CC1=C/C=C1\CCC[C@]2(C)[C@@H]([C@H](C)CCCC(C)(C)O)CC[C@@H]12 | 13.3 µM (active)
9 | O=C(COc1ccc(Cl)cc1)OCCNC12CC3CC(CC(C3)C1)C2 | inactive
10 | CCOC(=O)Oc1c(OC)cc(C(=O)O[C@@H]2C[C@@H]3CN4CCc5c([nH]c6cc(OC)ccc56)[C@H]4C[C@@H]3[C@H](C(=O)OC)[C@H]2OC)cc1OC | inactive
11 | Nc1nc2[nH]cc(CCc3ccc(C(=O)N[C@@H](CCC(=O)O)C(=O)O)cc3)c2c(=O)[nH]1 | inactive
12 | CC(CC(c1ccccc1)c1ccccc1)NC(C)(C)C (centres undefined) | inactive
13 | NC[C@@H]1O[C@H](O[C@H]2[C@@H](O)[C@H](O[C@@H]3[C@@H](O)[C@H](N)C[C@H](N)[C@H]3O[C@H]3O[C@H](CN)[C@@H](O)[C@H](O)[C@H]3N)O[C@@H]2CO)[C@H](N)[C@@H](O)[C@@H]1O | inactive
14 | OC1OC[C@@H](O)[C@H](O)[C@@H]1O (some centres undefined) | inactive
15 | CCN(CC)c1ccc(C(=C2C=CC(=[N+](CC)CC)C=C2)c2ccccc2)cc1 | 7.5 µM (active)
16 | CC(CCc1ccc(O)cc1)NCC(O)c1ccc(O)cc1 (centres undefined) | inactive
17 | CC(=O)Nc1c(I)c(C(=O)O)c(I)c(N(C)C(C)=O)c1I | inactive
18 | C[C@]12C=CC(=O)N[C@@H]1CC[C@@H]1[C@@H]2CC[C@]2(C)[C@@H](C(=O)Nc3cc(C(F)(F)F)ccc3C(F)(F)F)CC[C@@H]12 | inactive
19 | CCC(Oc1ccccc1)C(=O)N[C@@H]1C(=O)N2[C@@H]1SC(C)(C)[C@@H]2C(=O)O (some centres undefined) | inactive
20 | COc1c(O[C@@H]2O[C@H](CO)[C@@H](O)[C@H](O)[C@H]2O)cc2c(c1OC)-c1ccc(SC)c(=O)cc1[C@@H](NC(C)=O)CC2 | inactive

Row | SMILES | Potency
21 | CC[C@@H]1/C=C(\C)C[C@H](C)C[C@H](OC)[C@H]2O[C@@](O)(C(=O)C(=O)N3CCCC[C@H]3C(=O)O[C@H](/C(C)=C/[C@@H]3CC[C@@H](Cl)[C@H](OC)C3)[C@H](C)[C@@H](O)CC1=O)[C@H](C)C[C@@H]2OC | inactive
22 | C[C@H](O)[C@H](O)[C@H]1CNc2nc(N)[nH]c(=O)c2N1 | inactive
23 | COc1ccc(C[C@H](N)C(=O)N[C@H]2[C@@H](O)[C@H](n3cnc4c(N(C)C)ncnc43)O[C@@H]2CO)cc1 | 2.66 µM (active)
24 | O=C(NNCNNC(=O)c1ccncc1)c1ccncc1 | inactive
25 | CC(O)[C@H]1CC[C@H]2[C@@H]3CC[C@@H]4C[C@@H](O)CC[C@]4(C)[C@H]3CC[C@]12C (some centres undefined) | inactive
26 | CCCCc1cc2c(=O)c(C(=O)OC)c[nH]c2cc1OCc1ccccc1 | inactive
27 | C=C[C@]1(C)C[C@@H](OC(=O)CSCCN(CC)CC)[C@]2(C)[C@H](C)CC[C@]3(CCC(=O)[C@H]32)[C@@H](C)[C@@H]1O | inactive
28 | CCCCCCCCCCCCCCCCCC(=O)OCC(C)O (centres undefined) | 23.7 µM (active)
29 | CCCCC[C@H](O)/C=C/[C@@H]1[C@H]2C/C(=C/CCCC(=O)O)O[C@H]2C[C@H]1O | inactive
30 | CCOC(=O)[C@@H](N)CS | inactive
31 | CC1(C)S[C@@H]2[C@H](NC(=O)C(N)c3ccccc3)C(=O)N2[C@H]1C(=O)OC1OC(=O)c2ccccc21 (some centres undefined) | inactive
32 | CN1CCc2c(c3ccccc3n2Cc2ccccc2)C1 | inactive
33 | CN(C)CCOc1ccccc1Cc1ccccc1 (tested in a mixture with another compound) | inactive
34 | CCOC(=O)c1c[nH]c2cc(OCC(C)C)c(OCC(C)C)cc2c1=O | inactive
35 | CN(CCO)CC(O)Cn1cnc2c1c(=O)n(C)c(=O)n2C (centres undefined) (tested in a mixture with another compound) | inactive
36 | FCOC(C(F)(F)F)C(F)(F)F | inactive
37 | CCN(CC)CCOc1ccc2nc(N(C)C)sc2c1 | inactive
38 | COc1cc(-c2ccc(-[n+]3nc(-c4ccccc4)nn3-c3ccc([N+](=O)[O-])cc3)c(OC)c2)ccc1-[n+]1nc(-c2ccccc2)nn1-c1ccc([N+](=O)[O-])cc1 | 29.8 µM (active)
39 | COC(=O)[C@H]1[C@H]2C[C@@H]3c4[nH]c5ccccc5c4CCN3C[C@H]2C[C@@H](OC(=O)c2cc(OC)c(OC)c(OC)c2)[C@@H]1OC | inactive
